A selection: hits, their analogues and other compounds. The true share with any hit is near 3.2%.
rRNA inh HTS: inhibitors of bacterial rRNA selective over humanized ribosomes; 1.6% of 350,000 active; AID 720706; E. coli WT GFP vs humanized-ribosome RFP mutants, fluorescence, 24 h; stronger effect = lower value; DMSO median 0, no signal -100; GFP signal change (wild-type ribosome), % (no concentration beside the values);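 active means significant combined selectivity score with lowered wild-type GFP, culture density cut under 30%, mutant RFP and density less affected; inactive means any of these conditions unmet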
GSIS activator: GLuc luminescence reporter in INS-1E cells, primary screen for activators of glucose-dependent secretion of insulin; INS-1E GLuc reporter insulin secretion, 2-3 h; activation, % at 16.6 µM; 0.61% of 370,000 active; AID 743287;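 active means lowest replicate activation of at least 40%, so every replicate reaches that level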;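 further: 0% = median of neutral control wells and 100% = median of IBMX positive control wells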
PGC1a acetyl inh: modulators of PGC1a acetylation | AID 651687 | 0.17% of 350,000 active | inhibition, % at 15.6 µM | U2OS PGC1a acetylation, AlphaScreen anti-acetyl-lysine; with virally co-expressed GCN5 acetyltransferase;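 active means every replicate shows inhibition of at least 40%; inconclusive means mean inhibition at least 40% but some replicate below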;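 further: 0% = neutral control wells and 100% = positive control wells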
ERAP1 HTS inh: inhibitors of human ERAP1 aminopeptidase. Q9NZ08. recombinant ERAP1, Leu-AMC fluorescence, 60 min. inhibition, % at 10.7 µM. 0.15% of 340,000 active. AID 652197;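 active means mean replicate inhibition of at least 30%, or all replicates individually reaching that 30% level; inactive means mean below 30% and not every replicate reaching it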;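 further: 0% = neutral control wells and 100% = L-leucinethiol positive control wells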
Target sequence (Q9NZ08 whole entry, looked up): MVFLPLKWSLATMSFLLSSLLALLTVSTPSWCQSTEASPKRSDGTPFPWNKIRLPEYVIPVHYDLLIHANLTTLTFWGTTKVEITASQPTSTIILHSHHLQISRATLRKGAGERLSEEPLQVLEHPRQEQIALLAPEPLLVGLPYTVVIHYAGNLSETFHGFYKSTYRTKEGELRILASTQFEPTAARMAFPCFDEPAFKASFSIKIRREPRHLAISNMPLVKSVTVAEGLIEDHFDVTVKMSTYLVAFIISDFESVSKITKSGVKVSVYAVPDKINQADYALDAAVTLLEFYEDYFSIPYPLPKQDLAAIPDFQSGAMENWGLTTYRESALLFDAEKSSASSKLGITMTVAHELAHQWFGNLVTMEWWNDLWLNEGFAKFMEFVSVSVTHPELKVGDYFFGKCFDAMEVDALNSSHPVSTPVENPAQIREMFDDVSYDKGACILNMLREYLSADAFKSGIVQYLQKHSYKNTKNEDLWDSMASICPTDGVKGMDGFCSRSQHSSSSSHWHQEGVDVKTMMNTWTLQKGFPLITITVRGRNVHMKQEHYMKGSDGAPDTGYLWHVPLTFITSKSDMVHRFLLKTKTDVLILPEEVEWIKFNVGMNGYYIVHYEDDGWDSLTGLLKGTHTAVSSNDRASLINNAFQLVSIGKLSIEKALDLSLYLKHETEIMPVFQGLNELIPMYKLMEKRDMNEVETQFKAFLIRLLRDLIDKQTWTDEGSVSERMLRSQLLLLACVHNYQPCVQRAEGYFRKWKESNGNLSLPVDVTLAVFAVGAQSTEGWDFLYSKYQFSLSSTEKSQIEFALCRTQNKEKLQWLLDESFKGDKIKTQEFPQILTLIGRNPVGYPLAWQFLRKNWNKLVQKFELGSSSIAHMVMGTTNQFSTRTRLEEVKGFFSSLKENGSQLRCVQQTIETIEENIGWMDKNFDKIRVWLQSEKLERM
DENV2 CPE: protects cells from dengue virus 2 cytopathic effect. CPE inhibition, % at 9.99 µM. AID 651640. 1.7% of 350,000 active. DENV2-infected cells, cytopathic effect rescue, plate reader; in the data active means CPE inhibition above about 20%, passing the limit was not always enough; inconclusive means no clear call, values can overlap the other calls; tested in BHK-21 cells;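 further: 0% = median of neutral control wells and 100% = median of positive control wells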
CaV13 FRET inh: Primary screen for inhibitors of IQ motif and Ca2+-dependent inactivation inhibitor domain binding in CACNA1D, Förster resonance energy transfer in living cells, …; inhibition, % at 12.3 µM; 0.098% of 340,000 active; HEK cells, CFP/YFP FRET ICDI-IQ, plate reader, 10 min; percent FRET-ratio fall versus neutral wells; AID 743397;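 active means mean replicate inhibition of at least 30% and at least 1% of replicates passing that level; inconclusive means only one of the two criteria is met; inactive means neither criterion is met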;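 further: 0% = median of the neutral control wells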
An asterisk follows results filed as active; ? = inconclusive; . = no result given; ! = repeats disagree.

SMILES	rRNA inh HTS	GSIS activator	PGC1a acetyl inh	ERAP1 HTS inh	DENV2 CPE	CaV13 FRET inh
N#Cc1ccc(-c2ccc([C@H]3[C@H]4CN(S(=O)(=O)c5ccccc5)CCCCN4[C@H]3CO)cc2)cc1	1.8	-28.2	-7.0	4.4	0.2	.
CCOC(=O)c1c(C)[nH]c(C(C)=NNC(=O)c2cccs2)c1C	-9.8	53.8*	-4.1	6.9	-3.2	-2.3
CC#CC[N+](C)(C)CCCCCCCCCCCC	-59.4	-35.2	.	42.4*	2.9	-4.2
O=C(Nc1ccc(N2CCOCC2)cc1)c1cc2c(s1)CCCCC2	-21.6*	-13.2	.	4.0	-5.3	-1.8
C[C@H]1CCCCO[C@H](CN(C)C(=O)NC2CCCCC2)[C@@H](C)CN([C@@H](C)CO)C(=O)c2cc(NS(=O)(=O)c3ccc(F)cc3)ccc2O1	-1.1	-25.0	8.8	1.4	23.9*	.
Cn1cnc(S(=O)(=O)N[C@@H]2CC[C@H](CC(=O)NCC3CCCCC3)O[C@@H]2CO)c1	-1.0	0.7	2.3	-0.2	83.9*	.
Cn1c(SCC(=O)N2CCCCCC2)nc2c(c1=O)SCC2	3.3	4.2	.	3.0	5.6	-3.5
CN(C)CC(=O)Nc1ccc2c(c1)[C@@H]1C[C@H](CC(=O)NCCN3CCCCC3)O[C@@H](CO)[C@@H]1O2	1.9	19.5	-15.3	0.1	4.1	.
C[C@H]1CN([C@@H](C)CO)C(=O)c2cccc(NS(=O)(=O)c3ccc(F)cc3)c2O[C@@H]1CN(C)Cc1ccc(C(=O)Nc2ccccc2N)cc1	2.2	46.2	3.2	0.0	4.9	.
C[C@H]1CN([C@@H](C)CO)C(=O)c2cc(NS(=O)(=O)c3ccc(F)cc3)ccc2O[C@@H]1CN(C)S(=O)(=O)c1ccc(F)cc1	-1.3	6.4	-5.7	0.1	54.5*	.
C[C@H]1c2cccc(O)c2C(O)=C2C(=O)C3(O)C(O)=C(C(N)=O)C(=O)[C@@H](N(C)C)[C@@H]3[C@@H](O)[C@@H]21 (stereo partly specified)	-60.2	.	0.8	3.6	0.3	-5.3
COc1cccc(CC(=O)Nc2nc(-c3cc(OC)ccc3OC)cs2)c1	-23.5*	4.9	.	-1.2	.	1.4
Cc1cccc(OC(C)C(=O)Nc2nc(-c3ccncc3)cs2)c1 (stereo unspecified)	2.0	1.8	1.7	-1.2	105.6*	-5.7
C[C@@H]1CN([C@H](C)CO)C(=O)c2cc(NC(=O)CCC(F)(F)F)ccc2O[C@@H]1CN(C)C(=O)Nc1ccc(F)cc1	1.4	-14.9	-4.1	-1.6	-3.7	.
COC(=O)c1ccc(COc2ccccc2/C=C(\C#N)C(=O)Nc2c(C)cc(C)cc2C)cc1	12.4	2.2	-1.7	-2.3	-10.0	-5.1
CCCN(C)C[C@@H]1OCCCC[C@@H](C)Oc2ccc(NC(=O)CCC(F)(F)F)cc2C(=O)N([C@H](C)CO)C[C@@H]1C	4.2	19.5	5.2	0.5	-0.4	.
Cc1ccc(C(=O)Oc2ccc(-c3nccc(-c4ccccn4)n3)cc2)cc1	.	56.4*	-10.8	.	.	.
O=C(NCc1ccccn1)[C@H]1[C@H](CO)[C@H]2Cn3c(cccc3=O)[C@@H]1N2CC1CCCC1	2.3	1.9	3.2	1.5	3.2	.
NCCNC(=O)c1c(NC(=O)c2ccccc2)sc2c1CCCC2	-22.0*	.	0.0	0.7	-5.9	-4.8
CCN(C[C@H]1[C@H](c2ccc(-c3ccccc3)cc2)[C@H](CO)N1C(C)=O)C(C)=O	-1.8	1.8	-0.3	0.8	16.4	.
COc1ccc(Nc2nc(NCc3cccs3)nc3ccsc23)cc1OC	-46.0	48.0*	.	0.6	1.5	-4.8
C[C@H](CO)N1C[C@H](C)[C@H](CN(C)C(=O)Nc2ccccc2)OCCCC[C@H](C)Oc2ccc(NC(=O)Nc3ccc(C(F)(F)F)cc3)cc2C1=O	1.5	2.6	.	.	.	.
CC(=O)c1cccc(NC2c3ncccc3C(=O)N2Cc2ccco2)c1 (stereo unspecified)	11.2	49.8*	-0.9	2.4	-3.0	-8.4
CN(C)C(=O)[C@]1(CCS(=O)(=O)c2ccccc2)N=C(c2ccc(OCCCO)cc2)O[C@@H]1c1ccccc1	.	.	.	-2.9	3.3	.
CCNC(=O)c1cc2c(c(-c3cccc(-c4ccncc4)c3)n1)[C@@H](CCO)N(S(=O)(=O)CC)C2	-5.0	10.6	3.5	0.5	51.4*	.
SMILES	rRNA inh HTS	GSIS activator	PGC1a acetyl inh	ERAP1 HTS inh	DENV2 CPE	CaV13 FRET inh
COC(=O)C1=C(C)N(CCCC(=O)O)C(=O)NC1c1ccc([N+](=O)[O-])cc1 (stereo unspecified)	6.5	-8.0	.	-9.8	-11.7	-5.8
CO[C@@H]1CN(C)C(=O)c2ccc(NC(=O)Nc3c(C)noc3C)cc2OC[C@H](C)N(CC2CC2)C[C@@H]1C	2.2	10.1	100.7*	-0.1	-2.9	.
Cc1cc(C)c2oc(C(=O)N(Cc3ccc(F)cc3)C3CCS(=O)(=O)C3)cc(=O)c2c1 (stereo unspecified)	-2.4	62.8*	1.3	-1.3	-4.8	-2.2
O=C(C[C@@H]1CC[C@H](NC(=O)NC2CCCCC2)[C@@H](CO)O1)NCc1ccccc1	-0.8	3.8	-1.0	-4.9	-3.0	.
CCOc1cc(C2C(C#N)=C(N)SC(N)=C2C#N)ccc1OCCN1CCOCC1	.	81.5*	6.2	.	.	-5.8
CC(C)NC(=O)C1(C)CCN1Cc1ccc(-c2ccccc2)cc1 (stereo unspecified)	-0.6	3.4	.	-2.0	0.5	-5.1
CC(C)NC(=O)Nc1ccc2c(c1)C(=O)N([C@@H](C)CO)C[C@H](C)[C@H](CN(C)Cc1ccc(C(=O)O)cc1)OCCCC[C@@H](C)O2	1.4	3.7	0.1	-1.3	25.2*	.
CN(Cc1ccccc1)C(=O)c1ncn(C)c1C(=O)N(C)Cc1ccccc1	15.0	-0.1	-5.5	30.8*	6.3	-4.9
C=CCOc1cccc(C(=O)N2CCCC(Nc3ccc(F)cc3)C2)c1 (stereo unspecified)	-25.8*	-33.4	2.6	-2.5	?	.
CO[C@@H]1CN(C)C(=O)c2cc(NC(=O)c3nc4ccccc4s3)ccc2OC[C@H](C)NC[C@H]1C	-4.4	19.0	-6.0	1.9	24.2*	.
COc1ccc(-c2ccc3n(c2=O)C[C@@H]2[C@@H](CO)[C@H](C(=O)NC4CCC4)N(S(C)(=O)=O)[C@H]32)cc1	1.1	8.6	.	-2.0	-4.1	.
Cc1ccc(Oc2ncc(-c3ccc(Cl)cc3)cn2)cc1	.	45.9*	8.8	.	.	.
CCN(CC)S(=O)(=O)c1ccc2c(c1)nc(CCC(=O)OCC(=O)Nc1c(F)cccc1F)n2C	-3.7	-9.6	.	-1.3	45.5*	-4.3
C[C@@H]1CN([C@H](C)CO)S(=O)(=O)c2ccc(C#Cc3cccc(F)c3)cc2O[C@@H]1CN(C)C(=O)NC1CCCCC1	-0.5	-6.4	12.3	-2.8	-0.8	.
C[C@@H]1CN([C@@H](C)CO)C(=O)c2cc(NC(=O)c3ccccc3)ccc2O[C@@H](C)CCCCO[C@@H]1CN(C)C(=O)CCC(F)(F)F	0.6	-10.6	-0.1	-4.5	28.6*	.
CCOC(=O)/C(C#N)=C/c1c(N2CCCCCC2)nc2ccccn2c1=O	-5.9	-0.9	4.1	-1.5	8.8	-20.6
O=C(Nc1cccc(C(F)(F)F)c1)c1csc([C@@H]2O[C@H](CO)[C@@H](O)[C@H]2O)n1	9.8	80.4*	-4.2	0.6	-4.5	-4.7
